From the supplement of paper PMC6897291

Legend:
U-2932 [1] = experiment: growth inhibition by drug alone (1 - RLU/untreated control) (fraction); higher = stronger inhibition; settings: 177Lu-lilotomab satetraxetan 0 ug/ml
In short: (§1)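 Growth inhibition was calculated from RealTime-Glo RLU against untreated no-drug wells. Values equal 1 − RLU/mean of 48 untreated no-drug wells per plate, read daily from day 3 after 1 h at 37°C. RIVA and U-2932 cells, with or without 18 h pretreatment by a radiolabelled anti-CD37 antibody conjugate (~600 MBq/mg; 0.5 µg/ml RIVA, 1 µg/ml U-2932), were washed and plated at 3,000 cells/well on compound-printed plates at 10/100 nM (RIVA) or 10/1,000 nM (U-2932).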

RIVA [2] = experiment: as above; settings: 177Lu-lilotomab satetraxetan 0 ug/ml
In short: as §1

U-2932 [3] = experiment: growth inhibition by drug plus 177Lu-lilotomab satetraxetan (1 - RLU/untreated control) (fraction); higher = stronger inhibition; settings: 177Lu-lilotomab satetraxetan 1 ug/ml
In short: as §1

RIVA [4] = experiment: as above; settings: 177Lu-lilotomab satetraxetan 0.5 ug/ml
In short: as §1

| Structure (SMILES) | growth inhibition by drug alone (U-2932 [1]; 10 nM, time (day): 3) | growth inhibition by drug alone (U-2932 [1]; 10 nM, time (day): 4) | growth inhibition by drug alone (U-2932 [1]; 10 nM, time (day): 5) | growth inhibition by drug alone (U-2932 [1]; 10 nM, time (day): 6) | growth inhibition by drug alone (U-2932 [1]; 1000 nM, time (day): 3) | growth inhibition by drug alone (U-2932 [1]; 1000 nM, time (day): 4) | growth inhibition by drug alone (U-2932 [1]; 1000 nM, time (day): 5) | growth inhibition by drug alone (U-2932 [1]; 1000 nM, time (day): 6) | growth inhibition by drug alone (RIVA [2]; 10 nM, time (day): 3) | growth inhibition by drug alone (RIVA [2]; 10 nM, time (day): 4) | growth inhibition by drug alone (RIVA [2]; 10 nM, time (day): 5) | growth inhibition by drug alone (RIVA [2]; 10 nM, time (day): 6) | growth inhibition by drug alone (RIVA [2]; 100 nM, time (day): 3) | growth inhibition by drug alone (RIVA [2]; 100 nM, time (day): 4) | growth inhibition by drug alone (RIVA [2]; 100 nM, time (day): 5) | growth inhibition by drug alone (RIVA [2]; 100 nM, time (day): 6) | growth inhibition by drug plus 177Lu-lilotomab satetraxetan (U-2932 [3]; 10 nM, time (day): 3) | growth inhibition by drug plus 177Lu-lilotomab satetraxetan (U-2932 [3]; 10 nM, time (day): 4) | growth inhibition by drug plus 177Lu-lilotomab satetraxetan (U-2932 [3]; 10 nM, time (day): 5) | growth inhibition by drug plus 177Lu-lilotomab satetraxetan (U-2932 [3]; 10 nM, time (day): 6) | growth inhibition by drug plus 177Lu-lilotomab satetraxetan (U-2932 [3]; 1000 nM, time (day): 3) | growth inhibition by drug plus 177Lu-lilotomab satetraxetan (U-2932 [3]; 1000 nM, time (day): 4) | growth inhibition by drug plus 177Lu-lilotomab satetraxetan (U-2932 [3]; 1000 nM, time (day): 5) | growth inhibition by drug plus 177Lu-lilotomab satetraxetan (U-2932 [3]; 1000 nM, time (day): 6) | growth inhibition by drug plus 177Lu-lilotomab satetraxetan (RIVA [4]; 10 nM, time (day): 3) | growth inhibition by drug plus 177Lu-lilotomab satetraxetan (RIVA [4]; 10 nM, time (day): 4) | growth inhibition by drug plus 177Lu-lilotomab satetraxetan (RIVA [4]; 10 nM, time (day): 5) | growth inhibition by drug plus 177Lu-lilotomab satetraxetan (RIVA [4]; 10 nM, time (day): 6) | growth inhibition by drug plus 177Lu-lilotomab satetraxetan (RIVA [4]; 100 nM, time (day): 3) | growth inhibition by drug plus 177Lu-lilotomab satetraxetan (RIVA [4]; 100 nM, time (day): 4) | growth inhibition by drug plus 177Lu-lilotomab satetraxetan (RIVA [4]; 100 nM, time (day): 5) | growth inhibition by drug plus 177Lu-lilotomab satetraxetan (RIVA [4]; 100 nM, time (day): 6) |
| --- | --- | --- | --- | --- | --- | --- | --- | --- | --- | --- | --- | --- | --- | --- | --- | --- | --- | --- | --- | --- | --- | --- | --- | --- | --- | --- | --- | --- | --- | --- | --- | --- |
| CCn1c(-c2nonc2N)nc2c(C#CC(C)(C)O)ncc(OC[C@H]3CCCNC3)c21 | 0.0651 | 0.0169 | -0.0977 | -0.22 | 0.654 | 0.769 | 0.826 | 0.861 | 0.0369 | -0.0639 | -0.133 | -0.326 | -0.134 | -0.204 | -0.217 | -0.34 | -0.0148 | 0.000859 | -0.00972 | 0.0167 | 0.596 | 0.736 | 0.792 | 0.836 | 0.28 | 0.464 | 0.475 | 0.494 | 0.315 | 0.41 | 0.42 | 0.413 |
| CCN(CC)CCNC(=O)c1c(C)[nH]c(/C=C2\C(=O)Nc3ccc(F)cc32)c1C [Sunitinib Malate (Sutent)] | 0.0107 | 0.0161 | -0.0625 | -0.274 | -0.0117 | -0.00484 | -0.0741 | -0.207 | -0.117 | -0.163 | -0.216 | -0.511 | -0.295 | -0.315 | -0.325 | -0.492 | -0.0903 | -0.0528 | -0.026 | 0.0273 | -0.0792 | -0.017 | -0.0458 | -0.033 | 0.291 | 0.452 | 0.477 | 0.49 | 0.257 | 0.374 | 0.387 | 0.364 |
| N#CCNC(=O)c1ccc(-c2ccnc(Nc3ccc(N4CCOCC4)cc3)n2)cc1 | -0.0265 | -0.0512 | -0.0373 | 0.104 | -0.161 | -0.159 | -0.134 | 0.0156 | -0.164 | -0.233 | -0.267 | -0.364 | -0.378 | -0.377 | -0.416 | -0.56 | -0.0778 | -0.021 | 0.0189 | 0.13 | 0.143 | 0.174 | 0.206 | 0.384 | 0.481 | 0.53 | 0.555 | 0.562 | 0.347 | 0.434 | 0.447 | 0.446 |
| C=CC(=O)Nc1cccc(Oc2nc(Nc3ccc(N4CCN(C)CC4)cc3OC)ncc2Cl)c1 | -0.0921 | -0.0614 | -0.0383 | 0.12 | 0.122 | 0.0694 | 0.0278 | 0.0218 | -0.189 | -0.196 | -0.216 | -0.258 | -0.151 | -0.238 | -0.251 | -0.328 | -0.102 | -0.073 | -0.0211 | 0.138 | 0.163 | 0.104 | 0.0972 | 0.216 | 0.397 | 0.494 | 0.517 | 0.516 | 0.215 | 0.265 | 0.299 | 0.321 |
| O=c1c(O)c(-c2ccc(O)c(O)c2)oc2cc(O)cc(O)c12 [Quercetin (Sophoretin)] | 0.129 | 0.074 | -0.0824 | -0.0972 | 0.0543 | 0.0523 | 0.0143 | -0.101 | -0.0527 | -0.036 | -0.117 | -0.426 | -0.494 | -0.296 | -0.357 | -0.683 | 0.0451 | 0.0897 | 0.166 | 0.21 | 0.0503 | 0.0821 | 0.135 | 0.211 | 0.546 | 0.61 | 0.613 | 0.619 | 0.346 | 0.469 | 0.48 | 0.508 |
| Nc1cc(C(F)(F)F)c(-c2cc(N3CCOCC3)nc(N3CCOCC3)n2)cn1 | -0.0505 | -0.0268 | -0.042 | 0.0241 | 0.632 | 0.62 | 0.563 | 0.519 | -0.24 | -0.261 | -0.283 | -0.377 | -0.244 | -0.324 | -0.245 | -0.359 | -0.138 | -0.0899 | -0.0958 | -0.0143 | 0.508 | 0.421 | 0.403 | 0.455 | 0.268 | 0.424 | 0.461 | 0.48 | 0.33 | 0.394 | 0.402 | 0.384 |
| CCOc1ccc(Cc2cc([C@@H]3O[C@H](CO)[C@@H](O)[C@H](O)[C@H]3O)ccc2Cl)cc1 [Dapagliflozin] | 0.142 | 0.11 | -0.0277 | -0.0754 | 0.0652 | 0.0655 | 0.0265 | -0.143 | 0.0261 | 0.0489 | -0.0941 | -0.357 | -0.159 | -0.0453 | -0.0994 | -0.161 | 0.0831 | 0.139 | 0.185 | 0.224 | 0.0836 | 0.124 | 0.161 | 0.282 | 0.595 | 0.635 | 0.644 | 0.658 | 0.517 | 0.574 | 0.572 | 0.572 |
